# Values without a mark were called inactive. Records with an inconclusive call do not appear. Where a call stands in place of a potency, no number is given. Active and inactive are the calls of the source. Unless noted, calls come from the whole dose curve; as a rule, active = well fitted curve in the direction sought with a large enough effect in the repeat runs; inconclusive = weak or mixed curves; inactive = no such curve, though single readings can be large; an effect the other way counts as inactive or inconclusive.
# Experiments:
# [1] = target: Thyrotropin receptor (Homo sapiens) (UniProt P16473); experiment: qHTS assay to identify small molecule agonists of the thyroid stimulating hormone receptor (TSHR) signaling pathway (AID 1224843; calls by dose curve; note: nearly all actives have a fitted effect of over 45% in size)
# Chain of Thyrotropin receptor (Homo sapiens) (P16473 whole entry, looked up): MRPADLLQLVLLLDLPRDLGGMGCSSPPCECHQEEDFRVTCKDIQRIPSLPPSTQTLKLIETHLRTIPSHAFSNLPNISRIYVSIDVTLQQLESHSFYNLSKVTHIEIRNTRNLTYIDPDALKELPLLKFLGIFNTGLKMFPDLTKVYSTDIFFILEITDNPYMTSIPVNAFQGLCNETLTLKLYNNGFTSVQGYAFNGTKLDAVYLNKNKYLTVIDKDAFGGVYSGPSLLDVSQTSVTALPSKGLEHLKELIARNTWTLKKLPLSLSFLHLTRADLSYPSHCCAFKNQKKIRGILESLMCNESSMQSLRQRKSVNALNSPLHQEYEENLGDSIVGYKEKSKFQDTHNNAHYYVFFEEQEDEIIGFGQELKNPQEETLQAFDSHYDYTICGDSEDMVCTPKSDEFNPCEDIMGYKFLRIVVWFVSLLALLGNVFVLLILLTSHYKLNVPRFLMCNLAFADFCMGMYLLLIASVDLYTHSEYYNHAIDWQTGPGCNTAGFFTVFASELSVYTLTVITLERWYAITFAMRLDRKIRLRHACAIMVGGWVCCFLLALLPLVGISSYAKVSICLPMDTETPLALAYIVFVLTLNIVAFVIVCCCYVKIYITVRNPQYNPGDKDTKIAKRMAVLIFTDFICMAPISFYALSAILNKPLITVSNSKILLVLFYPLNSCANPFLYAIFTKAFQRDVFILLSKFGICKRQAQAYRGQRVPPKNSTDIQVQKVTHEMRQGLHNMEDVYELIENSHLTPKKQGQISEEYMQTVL
# Procedure, shortened: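 TSHR-expressing HEK293 cells (800 per well) were exposed to compounds for 30 min at room temperature. cAMP was then detected by HTRF competition with cAMP-d2 and anti-cAMP cryptate, read after 1 h at room temperature. Fifteen concentrations, triplicate.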
# [2] = qHTS assay to identify small molecule agonists of the hypoxia (HIF-1) signaling pathway - cell viability counter screen (AID 1224844; calls by dose curve; note: nearly all actives have a fitted effect of over 50% in size; note: potency is the fitted concentration of half-maximal effect)
# Procedure, shortened: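 HRE-bla ME-180 cells in medium with 0.5% dialyzed FBS were preincubated 5 hrs at 37C, exposed to compounds for 17 hrs, then viability was read as CellTiter-Glo luminescence after 30 min at room temperature, in the reporter wells.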
# [3] = qHTS assay to identify small molecule agonists of the hypoxia (HIF-1) signaling pathway (AID 1224846; active = well fitted activation curve with a large enough effect in the signal ratio in the repeat runs, not every such curve was filed as active; the % refers to the signal ratio)
# Procedure, shortened: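 HRE-bla ME-180 cells (beta-lactamase reporter under hypoxia response element) were plated at 2,000 cells/well in medium with 0.5% dialyzed FBS, rested 5 hrs, then given compounds in DMSO for 17 hrs at 37C, 5% CO2. Reporter induction was read with CCF4-AM FRET substrate.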
# [4] = qHTS assay to identify small molecule agonists of H2AX - cell viability counter screen (AID 1224847; calls by dose curve; note: top concentration of the series differs between compounds; nearly all actives have a fitted effect of over 30% in size)
# Procedure, shortened: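 Counter-screen for viability: CellTiter-Glo ATP luminescence read after 3 h compound treatment (15-point titration, 0.76% DMSO final) of CHO-K1 cells at 37C, with 30 min room-temperature reagent incubation.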
# [5] = qHTS RealTime-Glo MT Cell Viability Assay in HepG2 cells - 24 hour (AID 1224867); note: nearly all actives have a fitted effect of over 50% in size
# Procedure, shortened: (§1)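 Cell number in HepG2 cultures estimated from NanoLuc luminescence generated by metabolic reduction of a prosubstrate by living cells. The homogeneous, nonlytic format allowed repeated reads at 0, 8, 16, 24, 32 and 40 h of compound exposure.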
# [6] = qHTS RealTime-Glo MT Cell Viability Assay in HEK293 cells - 32 hour (AID 1224868); note: top concentration of the series differs between compounds; nearly all actives have a fitted effect of over 50% in size
# Procedure, shortened: (§2)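 Homogeneous bioluminescent viability format in HEK293 cells (600 cells/well). Following 5 h at 37 C/5% CO2, 23 nL compound was pintooled; the signal was measured repeatedly during 40 h incubation.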
# [7] = A CellTox Green Cytotoxicity Assay to monitor cytotoxicity in HEK293 cells - 0 hour (AID 1224869); note: nearly all actives have a fitted effect of over 50% in size
# Procedure, shortened: (§3)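 HEK293 cells premixed with CellTox Green dye were seeded at 600 cells/well and left 5 h at 37 C/5% CO2 before pin transfer of 23 nL compound in DMSO. Fluorescence from dye bound to dead-cell DNA was read during 40 h treatment.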
# [8] = A CellTox Green Cytotoxicity Assay to monitor cytotoxicity in HEK293 cells - 40 hour (AID 1224871); note: nearly all actives have a fitted effect of over 45% in size
# Procedure, shortened: as §3
# [9] = qHTS RealTime-Glo MT Cell Viability Assay in HEK293 cells - 16 hour (AID 1224872)
# Procedure, shortened: as §2
# [10] = qHTS RealTime-Glo MT Cell Viability Assay in HepG2 cells - 8 hour (AID 1224873); note: nearly all actives have a fitted effect of over 55% in size
# Procedure, shortened: (§4)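 HepG2 cells mixed with RealTime-Glo MT reagents (NanoLuc plus cell-permeant prosubstrate) were seeded at 600 cells/well, incubated 5 h at 37 C/5% CO2, then pinned with compounds in DMSO; nonlytic luminescence tracked viability during 40 h treatment.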
# [11] = qHTS RealTime-Glo MT Cell Viability Assay in HEK293 cells - 40 hour (AID 1224874); details: RealTime-Glo luminescence; max response: active compounds read low; note: nearly all actives have a fitted effect of over 50% in size
# Procedure, shortened: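 HEK293 cells mixed with RealTime-Glo reagents (NanoLuc plus cell-permeant prosubstrate) at 600 cells/well, preincubated 5 h at 37 C/5% CO2, then given 23 nL compound in DMSO. Nonlytic luminescence from viable cells was read at 0, 8, 16, 24, 32 and 40 h.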
# [12] = A CellTox Green Cytotoxicity Assay to monitor cytotoxicity in HEK293 cells - 24 hour (AID 1224875); note: nearly all actives have a fitted effect of over 45% in size; note: potency is the fitted concentration of half-maximal effect
# Procedure, shortened: as §3
# [13] = A CellTox Green Cytotoxicity Assay to monitor cytotoxicity in HepG2 cells - 16 hour (AID 1224876); note: nearly all actives have a fitted effect of over 45% in size; note: potency is the fitted concentration of half-maximal effect
# Procedure, shortened: (§5)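 HepG2 cells were seeded together with the CellTox Green dye at 600 cells/well, left 5 h at 37 C/5% CO2, then given compounds in DMSO. Fluorescence from dye bound to dead-cell DNA was read repeatedly over 40 h of treatment at 37 C.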
# [14] = qHTS RealTime-Glo MT Cell Viability Assay in HepG2 cells - 32 hour (AID 1224877); note: nearly all actives have a fitted effect of over 55% in size
# Procedure, shortened: as §1
# [15] = A CellTox Green Cytotoxicity Assay to monitor cytotoxicity in HepG2 cells - 24 hour (AID 1224878); note: nearly all actives have a fitted effect of over 45% in size; note: potency is the fitted concentration of half-maximal effect
# Procedure, shortened: as §5
# [16] = A CellTox Green Cytotoxicity Assay to monitor cytotoxicity in HepG2 cells - 40 hour (AID 1224879); note: nearly all actives have a fitted effect of over 40% in size; note: potency is the fitted concentration of half-maximal effect
# Procedure, shortened: as §5
# [17] = qHTS assay to identify small molecule agonists of H2AX (AID 1224845; active = well fitted activation curve with a large enough effect in the signal ratio in the repeat runs, not every such curve was filed as active; the % refers to the signal ratio)
# Procedure, shortened: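 Wild-type CHO-K1 cells plated overnight, then exposed 3 hr at 37C to compounds at 15 concentrations (0.76% DMSO). Lysed, then HTRF anti-pH2AX(S139)-cryptate/anti-H2AX-d2 detection after 24 hr at room temperature; emissions 665 and 620 nm.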
# [18] = qHTS assay to identify small molecule agonists of the estrogen related receptor (ERR) signaling pathway from Tox21 library (AID 1224849; calls by dose curve; note: nearly all actives have a fitted effect of over 15% in size); details: ERR reporter cell line, ONE-Glo luciferase, 18 h; at 92.4 µM (top of the series) unless noted
# Procedure, shortened: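 ERR reporter cell line (NTP) seeded, rested 6 h at 37 C/5% CO2, then pinned with Tox21 compounds in DMSO. After 18 h at 37 C, ONE-Glo luciferase luminescence was read following 30 min at room temperature.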
# [19] = qHTS RealTime-Glo MT Cell Viability Assay in HepG2 cells - 40 hour (AID 1224870); note: nearly all actives have a fitted effect of over 50% in size
# Procedure, shortened: as §4
# [20] = qHTS assay to identify small molecule antagonists of the estrogen related receptor (ERR) signaling pathway from Tox21 library (AID 1224848); note: nearly all actives have a fitted effect of over 50% in size; note: potency is the fitted concentration of half-maximal effect
# Procedure, shortened: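 Cells: ERR line, 2,000/well; 6 h preincubation 37 C/5% CO2. Cpd in DMSO via pin tool; 18 h, 37 C. ONE-Glo, 30 min RT, luminescence.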
SMILES,Potency [1],Potency [2],outcome [3],Potency [4],Potency [5],Potency [6],Potency [7],Potency [8],Potency [9],Potency [10],max response [11],Potency [12],Potency [13],Potency [14],Potency [15],Potency [16],Potency [17],"activity change, positive = activation [18]",Potency [19],Potency [20]
CC(=O)c1cc2ccccc2s1,inactive,inactive,inactive,inactive,inactive,inactive,inactive,inactive,inactive,inactive,2.63%,inactive,inactive,inactive,inactive,inactive,–,–,–,–
Cc1cccc(N(C)C(=S)Oc2ccc3c(c2)CCC3)c1,–,inactive,inactive,–,inactive,inactive,inactive,inactive,inactive,inactive,-16.2%,inactive,inactive,inactive,inactive,inactive,inactive,-21.2% [at 42.5 µM],inactive,–
Clc1cc(Cl)nc(Cl)n1,inactive,–,–,inactive,inactive,–,inactive,inactive,inactive,inactive,–,inactive,inactive,inactive,inactive,inactive,inactive,–,inactive,–
CCOC(=O)[C@H](CCc1ccccc1)N[C@@H](C)C(=O)N(CC(=O)O)C1Cc2ccccc2C1,–,7.56 µM (active),inactive,inactive,inactive,inactive,inactive,inactive,inactive,inactive,5.01%,inactive,inactive,inactive,inactive,inactive,inactive,–,–,–
CCCCN(CCCC)C(C(N)=O)c1ccc(OC)cc1 (centres undefined),–,inactive,inactive,inactive,inactive,–,inactive,inactive,inactive,inactive,-24.8%,inactive,inactive,–,inactive,inactive,inactive,–,–,–
CC(CC1c2ccccc2CCc2ccccc21)CN(C)C (centres undefined),–,10.7 µM (active),inactive,inactive,inactive,inactive,inactive,inactive,inactive,inactive,–,inactive,inactive,inactive,–,–,inactive,–,inactive,–
C=C(C)C(=O)OCCOCCOC(=O)C(=C)C,–,inactive,inactive,inactive,inactive,inactive,inactive,inactive,inactive,inactive,1.33%,inactive,inactive,inactive,inactive,inactive,inactive,6.4%,inactive,inactive
C[C@H]1c2cccc(O)c2C(O)=C2C(=O)[C@]3(O)C(O)=C(C(N)=O)C(=O)[C@@H](N(C)C)[C@@H]3[C@@H](O)[C@@H]21,–,inactive,inactive,inactive,inactive,inactive,inactive,–,inactive,inactive,0.751%,inactive,inactive,–,inactive,inactive,inactive,-33.4% [at 42.5 µM],inactive,18.8 µM (active)
CCCCCC[C@@H](O)C/C=C\CCCCCCCC(=O)OCC(O)CO (some centres undefined),–,inactive,inactive,inactive,inactive,inactive,inactive,inactive,inactive,inactive,10.7%,inactive,inactive,inactive,inactive,inactive,inactive,-2.03%,inactive,inactive
O=C1C(=O)c2ccccc2C(O)=C1C1CCC(c2ccc(Cl)cc2)CC1 (centres undefined),–,inactive,inactive,inactive,inactive,inactive,inactive,–,inactive,inactive,–,inactive,inactive,inactive,inactive,–,inactive,0.683% [at 42.5 µM],inactive,10.6 µM (active)
COC(=O)[C@H]1[C@H]2C[C@@H]3c4[nH]c5cc(OC)ccc5c4CCN3C[C@H]2C[C@@H](OC(=O)/C=C/c2ccc(O)c(OC)c2)[C@@H]1OC,–,inactive,inactive,inactive,inactive,–,–,–,–,–,–,16.9 µM (active),23.9 µM (active),inactive,26.8 µM (active),23.9 µM (active),inactive,-35.3% [at 42.5 µM],inactive,–
Cc1cccc(O)c1N,inactive,–,inactive,inactive,inactive,–,inactive,inactive,–,inactive,–,inactive,inactive,–,inactive,inactive,–,-14.7%,inactive,–
C/C=C/C=C/C=O,–,48.6 µM (active),inactive,inactive,inactive,–,inactive,inactive,inactive,inactive,10.8%,inactive,inactive,inactive,inactive,inactive,inactive,4.86%,inactive,inactive
CC(C)=CCC1C(=O)N(c2ccccc2)N(c2ccccc2)C1=O,inactive,–,–,inactive,inactive,inactive,inactive,–,inactive,inactive,4.23%,inactive,inactive,–,inactive,inactive,inactive,–,inactive,–
